Source: PubChem BioAssay
The list is not random: actives were taken first. Their share in the collection is about 2.1%.
PvdQ acylase = P. aeruginosa PvdQ acylase inhibition | purified PvdQ acylase, fluorescence plate reader | inhibition, % at 10 µM | 0.063% of 340,000 active; in the data active = inhibition above about 30%, passing the limit was not always enough
ARNT-TACC3 inh = ARNT/TACC3 interaction disruption | 0.66% of 390,000 active | inhibition, % at 9.99 µM | AlphaScreen His-ARNT PAS-B/GST-TACC3 binding, luminescence; TACC3 fragment carries E629A point mutation;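 active = mean inhibition of replicates at least 50% and at least half of replicates each reaching 50%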
Ecoli rRNA inh = inhibits bacterial ribosomal RNA function over humanized ribosomes. E. coli WT GFP vs humanized-ribosome RFP mutants, fluorescence, 24 h; stronger effect = lower value; DMSO median 0, no signal -100. GFP signal change (wild-type ribosome), % (test concentration not listed). 1.6% of 350,000 active;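 active = significant combined selectivity score with lowered wild-type GFP, culture density cut under 30%, mutant RFP and density less affected; inactive = any of these conditions unmet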
ERAP1 HTS inh = inhibitors of human ERAP1 aminopeptidase | Q9NZ08 | recombinant ERAP1, Leu-AMC fluorescence, 60 min | inhibition, % at 10.7 µM | 0.15% of 340,000 active;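 active = mean replicate inhibition of at least 30%, or all replicates individually reaching that 30% level; inactive = mean below 30% and not every replicate reaching it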
CFTR F508del cor = correctors of CFTR F508del function in bronchial epithelial cells | 0.36% of 350,000 active | CFBE cells, YFP halide quenching; stimulated with forskolin plus potentiator P3; % fluorescence drop versus neutral controls | activity (quench increase), % at 7.58 µM;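 active = mean added fluorescence quench of at least 8% versus neutral control, with both replicates also reaching 8%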;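 also: cells transiently co-express mutant CFTR-F508del with the halide-sensitive YFP; corrector assay measuring rescue of mutant channel to the surface after 24 h compound exposure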
A number is an active result; - = inactive; ? = inconclusive; . = not tested or not shown.

SMILES	PvdQ acylase	ARNT-TACC3 inh	Ecoli rRNA inh	ERAP1 HTS inh	CFTR F508del cor
Cc1cccc(-c2cc3nc(C)cc(C)n3n2)c1	-	.	-	-	-
O=C(c1ccccc1)c1ccc(Cn2cc(CCCO)nn2)cc1	-	-	-	-	-
O=C(NC1CCCCC1)c1cc(Cl)ccc1[N+](=O)[O-]	61.6	-	.	.	.
C[C@@H]1CCCCO[C@H](CN(C)C(=O)C2CCCCC2)[C@H](C)CN([C@H](C)CO)C(=O)c2cc(NS(=O)(=O)c3ccc(Cl)cc3)ccc2O1	.	-	-	-	-
CC(=O)Oc1c(C)cc(Cl)cc1C(=O)Nc1ccc([N+](=O)[O-])cc1Cl	-	.	-	-	13
C[C@@H]1CN([C@@H](C)CO)C(=O)c2cc(C#Cc3ccc(F)cc3)cnc2O[C@H]1CN(C)S(C)(=O)=O	.	-	-	-	-
COCCNC(=O)C[C@@H]1C=C[C@@H](NC(=O)NC2CCCC2)[C@H](CO)O1	.	-	-	-	-
C[C@@H]1CN([C@@H](C)CO)C(=O)c2cc(-c3cccc(C(=O)N(C)C)c3)cnc2O[C@@H]1CN(C)C(=O)Cc1ccccn1	.	-	.	-	-
Cc1scc(C(=O)NNC(=S)NC(C)c2ccccc2)c1C (stereo not given)	-	-	-20.4	-	.
CCS(=O)c1scc(-c2ccc(Cl)cc2)c1C#N (stereo not given)	-	-	-32	-	-
CC=Cc1ccc2n(c1=O)C[C@@H]1[C@@H](CO)[C@H](C(=O)NC3CCC3)[C@H]2N1S(=O)(=O)c1cn(C)cn1 (mixture of isomers)	.	-	-	-	.
NS(=O)(=O)c1ccc(-n2ncc3c(=O)[nH]c(SCC(=O)Nc4nccs4)nc32)cc1	-	-	-	-	8.1
CC(=O)c1cc2c(cc1NC(=O)CN1CCCCCCC1)OCO2	-	-	.	.	.
S=C(Nc1ccc2nsnc2c1)NC1CCCCC1	-	25	-44	-	-
CCOC(=O)c1ccc(N2Cc3ccccc3C2=NC(=O)c2ccncc2)cc1	?	-	-	-	-
COc1cccc2c(=O)c(C(=O)NCc3cccs3)c[nH]c12	-	-	.	.	.
CS(=O)(=O)N1CC2CCCN2c2cc(C(F)(F)F)ccc21 (stereo not given)	-	-	-	-	-
S=C(Nc1ccccc1)N1CCOCC1	-	-	-	-	-
CCC(=O)Nc1ccc2c(c1)OC[C@H](C)N(Cc1ccccn1)C[C@H](C)[C@H](OC)CN(C)C2=O	.	-	-	-	-
N#C[C@H]1[C@@H](c2ccccc2C2=CCCC2)[C@H](CO)N1C(=O)C1CCCC1	.	.	-	-	-
C[C@H](CO)N1C[C@H](C)[C@H](CN(C)C(=O)Nc2ccc(F)cc2)Oc2ccc(NC(=O)Nc3cccc4ccccc34)cc2C1=O	.	-	-	-	-
O=C(NNC(=O)c1sc2ccccc2c1Cl)Nc1ccc(Cl)cc1	-	-	-20.4	-	.
CC(=O)Nc1cccc(-n2nnc(SCC(=O)c3ccccc3)n2)c1	-	-	-36.4	-	-
CCOC(=O)c1ccc(NC(=O)CSc2ccc(-c3cccnc3)nn2)cc1	-	-	-	-	-
Cc1cccc(NC(=O)c2n[nH]c([N+](=O)[O-])c2Br)c1C	-	-	-29	-	-
Cc1[nH]c2ccccc2c1/C=N/NC(=O)c1cccs1	-	-	-24.2	-	-
O=C(N/N=C/c1ccc(Cl)cc1Cl)c1ccc2nc[nH]c2c1	-	-	-17.5	-	-
CC(=O)Nc1ccc2c(c1)C(=O)c1ccccc1C2=O	-	-	.	.	.
CCCCNC(=S)NNC(=O)c1csc(C)c1C	-	-	.	.	.
CC(C)N1C(=O)CCC1C(=O)N1CCCc2ccccc21 (stereo not given)	-	13	.	.	.
